The values below come from PubChem BioAssay.

Calls of active or inactive are those of the source. Unless noted, the rule behind the calls is not given here.

Assay [1] deals with XIP peptide (Xip251-270) binding. The assay can be described thus: XIP fragment 251-270 binding compounds – biochemical, small-molecule microarray, fluorescence 635/667 nm, 0.1 µg/mL protein, primary screen (AID 1182). The conditions noted are these: fluorescent protein binding, 635 nm, higher = more signal, called active from +8 up or from −8 down.
For another assay, the system named is XIP peptide (Xip251-270). The assay is described as follows: compounds binding XIP fragment 251-270 – biochemical, small-molecule microarray, fluorescence 635/667 nm, 0.5 µg/mL protein, primary screen (AID 1183). The conditions noted are these: fluorescence 635 nm, higher = more signal.
The nature of assay [2]: blood-stage malaria parasite viability loss – strain 3D7, DAPI fluorescence, 100 nL, primary screen (AID 1184).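 Note: parasites grown inside human red blood cells in medium with human serum.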 The settings on record: P. falciparum 3D7 growth, 3 d, higher = more signal.
The target in assay [3] is Homeobox protein Hox-A13 (Mus musculus) (UniProt Q62424). The assay can be described thus: disruptors of Hoxa13 oligonucleotide interaction – biochemical, fluorescence polarization, labeled oligonucleotide, primary screen (AID 1185). The conditions noted are these: Hoxa13:DNA binding, 15 min, higher = more signal, called active from +8 up or from −8 down. A general note: Fluorescence polarisation rises when a labelled molecule tumbles more slowly, as on binding a larger partner.
Chain of Homeobox protein Hox-A13 (Mus musculus) (Q62424 whole entry, looked up): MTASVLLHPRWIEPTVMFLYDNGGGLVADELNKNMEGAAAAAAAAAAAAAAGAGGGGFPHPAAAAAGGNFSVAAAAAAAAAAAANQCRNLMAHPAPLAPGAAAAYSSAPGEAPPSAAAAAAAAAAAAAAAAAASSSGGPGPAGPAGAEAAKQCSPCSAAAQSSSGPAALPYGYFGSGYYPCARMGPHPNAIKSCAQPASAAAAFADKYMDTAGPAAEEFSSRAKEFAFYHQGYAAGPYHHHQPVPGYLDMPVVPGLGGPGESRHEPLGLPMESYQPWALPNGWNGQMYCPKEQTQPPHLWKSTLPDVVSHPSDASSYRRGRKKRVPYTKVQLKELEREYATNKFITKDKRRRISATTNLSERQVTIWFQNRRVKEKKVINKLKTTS

The nature of assay [4]: blockers of DNA damage checkpoint Chk1 activation – imaging, HeLa, hydroxyurea, phospho-Chk1 antibody, percent positive cells, primary screen (AID 1186). The settings on record: hydroxyurea-induced phospho-Chk1 immunofluorescence imaging, higher = more signal.
The nature of assay [5]: blockers of DNA damage checkpoint Chk1 activation – imaging, HeLa, hydroxyurea, phospho-Chk1 nuclear intensity, primary screen (AID 1187). The settings on record: hydroxyurea-induced phospho-Chk1 immunofluorescence imaging, higher = more signal.

With `C=C[C@H](COC(C)=O)N(C(=O)OC(C)(C)C)S(=O)(=O)c1ccc(Br)cc1`, the figures for the composite z-score (in assay [1]; with XIP peptide (Xip251-270)) were 0.252 (inactive) and -0.263, respectively. Also, the z-score in assay [2] was 1.18; in assay [3], -2.87 (inactive); in assay [4] it was -0.255 (inactive); in assay [5], 0.0038 (inactive).

On to `CN1C(=O)C2C=CC(C(O)C3CCCCC3)N(Nc3ccc([N+](=O)[O-])cc3[N+](=O)[O-])C2C1=O` (configuration not stated), for which the results for the composite z-score (in assay [1]; in the assay on XIP peptide (Xip251-270)) were 0.514 (inactive) and 0.487, respectively. For the same compound, the z-score in assay [2] was 0.501; in assay [3] it was -2.4 (inactive); in assay [4] it was 0.168 (inactive); in assay [5], 0.377 (inactive).

`O=C1OCCC/C=C\[C@H]2OC34C=CCN(Cn5nnc6ccccc65)C(=O)[C@H]3N(CCCCCCO)C(=O)[C@@H]4C12` (some centres not stated): the composite z-score in assay [1] is -0.0221 (inactive); in the assay with XIP peptide (Xip251-270), -0.0976. Besides, the z-score is -0.395 in assay [2], -4.38 (inactive) in assay [3], -0.471 (inactive) in assay [4] and 0.832 (inactive) in assay [5].

With `CC(C)C(CO)N1C(=O)[C@@H]2[C@H]3C(=O)OCC=C[C@H]3OC23C=CCN(C(C)C)C(=O)[C@@H]13` (some centres not stated), the composite z-score in assay [1] is 1.63 (inactive); with XIP peptide (Xip251-270), -0.0455. In addition, the z-score was -0.499 in assay [2], -4.02 (inactive) in assay [3], 0.475 (inactive) in assay [4] and 0.305 (inactive) in assay [5].

With `COc1cc2c(cc1OC)CN(C(=O)[C@@H]1[C@H]3C(=O)O[C@H](c4ccccc4)[C@H](c4ccccc4)N3[C@H](c3ccc(O)cc3)[C@@]13C(=O)Nc1ccc(C#CC4(O)CCCCCC4)cc13)CC2`, the composite z-score is 0.479 (inactive) in assay [1] and 0.774 in the assay with XIP peptide (Xip251-270). The z-score in assay [2] is -0.489; in assay [3], -1.53 (inactive); in assay [4], 0.263 (inactive); in assay [5], 0.812 (inactive).

For the compound `CN1C2C=C(CCCO)C(C3C(=O)N(C(N)=O)C(=O)C32)C1c1ccc(CN2CCCC2)cc1` (configuration not stated), the composite z-score in assay [1] was 0.276 (inactive); in the assay with XIP peptide (Xip251-270), 0.297. The z-score in assay [2] is 0.446; in assay [3] it was -5.26 (inactive); in assay [4], 0.0965 (inactive); in assay [5] it was -0.0741 (inactive).

As for `CN1C(=O)C2C=CC(C(O)Cc3ccccc3)N(Nc3ccccc3)C2C1=O` (configuration not stated), the results for the composite z-score (in assay [1]; with XIP peptide (Xip251-270)) were -0.0041 (inactive) and 0.508, respectively. Also, the z-score in assay [2] was 0.538; in assay [3], -4.51 (inactive); in assay [4] it was -0.444 (inactive); in assay [5], -0.889 (inactive).

For `CCCC[C@@H]1C[C@H]1[C@@H](NC(=O)c1ccco1)c1ccc(C(=O)OC)cc1`, the results for the composite z-score (in assay [1]; in the assay on XIP peptide (Xip251-270)) were -0.687 (inactive) and -0.16, respectively. In addition, the z-score in assay [2] was -0.941; in assay [3], 0.198 (inactive); in assay [4] it was 0.29 (inactive); in assay [5], 0.0944 (inactive).

With `C=CCNC(=O)[C@@H]1[C@H]2C(=O)O[C@H](c3ccccc3)[C@H](c3ccccc3)N2[C@H](c2ccccc2OCCO)[C@@]12C(=O)N(C(=O)OCCOC)c1ccc(C#CCNC(N)=O)cc12`, the composite z-score was 0.347 (inactive) in assay [1] and 0.66 with XIP peptide (Xip251-270). For the same compound, the z-score in assay [2] is -0.531; in assay [3], -1.84 (inactive); in assay [4], -0.189 (inactive); in assay [5], -0.159 (inactive).

On to `COc1ccc(NN2C(C(O)c3ccc([N+](=O)[O-])cc3)C=CC3C(=O)N(C4CCCCC4)C(=O)C32)cc1` (configuration not stated), for which the composite z-score in assay [1] was -0.025 (inactive); in the assay with XIP peptide (Xip251-270) it was -0.0788. The z-score in assay [2] is -0.0215; in assay [3] it was -3.73 (inactive); in assay [4], -0.414 (inactive); in assay [5] it was -0.331 (inactive).

For `COc1cc2c(cc1OC)CN(C(=O)[C@H]1[C@@H]3C(=O)O[C@@H](c4ccccc4)[C@@H](c4ccccc4)N3[C@@H](c3ccc(O)cc3)[C@]13C(=O)Nc1ccc(C#CC4=CCCCC4)cc13)CC2`, the values for the composite z-score (in assay [1]; in the assay with XIP peptide (Xip251-270)) were 0.546 (inactive) and 0.795, respectively. Moreover, the z-score in assay [2] was -2.08; in assay [3] it was 1.4 (inactive); in assay [4] it was 0.138 (inactive); in assay [5], 0.352 (inactive).

`C=C(C)C1C(=C)CN([C@H](CO)c2ccccc2)C1=O` (some centres not stated): the composite z-score in assay [1] was -0.389 (inactive); in the assay with XIP peptide (Xip251-270), -0.149. Besides, the z-score was -0.977 in assay [2], -2.61 (inactive) in assay [3], -0.347 (inactive) in assay [4] and -0.339 (inactive) in assay [5].

As for `C=CCOC(=O)[C@H]1[C@@H]2C(=O)O[C@@H](c3ccccc3)[C@@H](c3ccccc3)N2[C@@H](c2ccc(OCCOC(=O)[C@@H]3C[C@@H]4C(=O)N5CCC[C@H]5C(=O)N4[C@@H]3c3cccc(OCCO)c3)cc2)[C@]12C(=O)Nc1ccccc12`, the composite z-score was 1.48 (inactive) in assay [1] and 0.846 in the assay with XIP peptide (Xip251-270). The z-score in assay [2] was -1.71; in assay [3], -0.113 (inactive); in assay [4] it was -0.934 (inactive); in assay [5], -0.0548 (inactive).

In the case of `COC(=O)[C@@]1(Cc2ccc(F)cc2)[C@H]2c3cc(C(=O)N4CCCC4)n(Cc4cc(C)n(C)n4)c3C[C@H]2CN1C(=O)c1ccccc1`, the values for the composite z-score (in assay [1]; in the assay with XIP peptide (Xip251-270)) were 1.55 (inactive) and 0.759, respectively. The z-score in assay [2] was -1.58; in assay [3] it was -3.99 (inactive); in assay [4], 0.611 (inactive); in assay [5], 0.53 (inactive).

On to `COc1ccc(C(O)C2C=CC3C(=O)N(c4ccccc4)C(=O)C3N2Nc2ccc(C(C)C)cc2)cc1OCc1ccccc1` (configuration not stated), for which the composite z-score in assay [1] was 0.658 (inactive); in the assay on XIP peptide (Xip251-270), 0.8. Also, the z-score is 0.1 in assay [2], -0.47 (inactive) in assay [3], -0.309 (inactive) in assay [4] and -0.472 (inactive) in assay [5].

With `O=C1OCC=C[C@H]2OC34C=CCN(CCN5CCOCC5)C(=O)[C@H]3N(CCCO)C(=O)[C@@H]4[C@@H]12` (some centres not stated), the composite z-score in assay [1] is -0.0676 (inactive); with XIP peptide (Xip251-270) it was -0.0046. Moreover, the z-score is -1.83 in assay [2], -4.01 (inactive) in assay [3], 0.2 (inactive) in assay [4] and 0.099 (inactive) in assay [5].

Turning to `N#Cc1ccc(NN2C(C(O)c3c(F)cccc3Cl)C=CC3C(=O)N(c4ccccc4)C(=O)C32)cc1` (configuration not stated), the composite z-score in assay [1] was 0.817 (inactive); in the assay on XIP peptide (Xip251-270) it was 0.748. The z-score was -0.677 in assay [2], 0.238 (inactive) in assay [3], 0.0345 (inactive) in assay [4] and 0.0457 (inactive) in assay [5].

On to `Cc1ccc(C(C)CC(O)C2C=CC3C(=O)N(C)C(=O)C3N2NC(=O)OC(C)(C)C)o1` (configuration not stated), for which the composite z-score in assay [1] was 3.24 (inactive); in the assay on XIP peptide (Xip251-270), 0.709. For the same compound, the z-score is 0.556 in assay [2], -3.33 (inactive) in assay [3], -0.158 (inactive) in assay [4] and -0.168 (inactive) in assay [5].

In the case of `CCOC(=O)C[C@H]1[C@H](OC(=O)c2ccc(C(=O)c3ccccc3)cc2)[C@@H](NC(=O)c2ccc(-c3ccccc3)cc2)c2cc(OCCCO)ccc2N1C(=O)c1ccccc1`, the values for the composite z-score (in assay [1]; in the assay with XIP peptide (Xip251-270)) were 0.233 (inactive) and 0.549, respectively. The z-score in assay [2] was -0.786; in assay [3], -1.36 (inactive); in assay [4] it was 0.428 (inactive); in assay [5], 0.303 (inactive).

For `CCCCC(O)C1C=CC2C(=O)N(c3ccccc3)C(=O)C2N1Nc1ccccc1F` (configuration not stated), the composite z-score was 0.335 (inactive) in assay [1] and 0.744 in the assay on XIP peptide (Xip251-270). In addition, the z-score in assay [2] is 1.01; in assay [3], -3.4 (inactive); in assay [4] it was 0.772 (inactive); in assay [5] it was -0.0522 (inactive).

Turning to `CCCC#C[Si](O[C@H](CC)c1cn([C@H](CO)Cc2ccccc2)nn1)(C(C)C)C(C)C`, the results for the composite z-score (in assay [1]; in the assay on XIP peptide (Xip251-270)) were 0.149 (inactive) and 0.405, respectively. Also, the z-score in assay [2] was 0.129; in assay [3], -0.713 (inactive); in assay [4], 0.112 (inactive); in assay [5], -0.311 (inactive).

As for `COC(=O)C(CC#Cc1ccc2c(c1)[C@]1(C(=O)N2)[C@H](c2ccc(O)cc2)N2[C@H](c3ccccc3)[C@H](c3ccccc3)OC(=O)[C@H]2[C@@H]1C(=O)Nc1nc2ccccc2s1)C(=O)OC`, the results for the composite z-score (in assay [1]; with XIP peptide (Xip251-270)) were 1.09 (inactive) and 0.833, respectively. For the same compound, the z-score in assay [2] was -0.591; in assay [3], -0.645 (inactive); in assay [4] it was -0.0827 (inactive); in assay [5], -0.46 (inactive).
